The values below come from the OligoGym collection.
Note: reference of the scale not given here.

The target in the first assay is FAM134A. The assay can be described thus: pooled miR-30 sensor sort-seq; sequence = guide strand. Particulars: shRNA.
The sequence TTGGCTTCTGCCTTCATGCTGT yielded a sensor-assay potency score (higher = more potent) of 0.471. Take TTCAAGTCAACACCTGCACAGA: the sensor-assay potency score (higher = more potent) was -0.356. As for TAAGAGTGTAACTACTGGCCTG, the sensor-assay potency score (higher = more potent) is -0.0872. The sequence AAGAGTGTAACTACTGGCCTGA gave a sensor-assay potency score (higher = more potent) of 0.464.

TTTCTTCACATCCACCACTGGG gave a sensor-assay potency score (higher = more potent) of -0.774. For the sequence AACAGCAACACTCCTAGCCAGG, the sensor-assay potency score (higher = more potent) is -1.64. The sequence TTCTTGGTCTGACTGTACCAGA showed a sensor-assay potency score (higher = more potent) of -0.779. TGAATCTGGAAGGTGAGCCAGC yielded a sensor-assay potency score (higher = more potent) of -0.0919.

Sequence TATTTTTCAAGTCAACACCTGC returned a sensor-assay potency score (higher = more potent) of -0.352.

In turn, TACACAGACTACAGTGACCTAA yielded a sensor-assay potency score (higher = more potent) of -0.201. In turn, TTCTTCACATCCACCACTGGGG returned a sensor-assay potency score (higher = more potent) of -0.152. Sequence TACCAGAGAATGGATGTCGGGC showed a sensor-assay potency score (higher = more potent) of -0.337.

A further assay concerns the target FAM151A. The assay is described as above. Particulars: shRNA.
With TAGCCTGTAGTAGACTCGGGTC, the sensor-assay potency score (higher = more potent) is -0.281. On to TTTGCCTTCCTCTGTCAGCTGC, for which the sensor-assay potency score (higher = more potent) was 0.237. Turning to TTGTGCTCCACTGTGACGGTGG, the sensor-assay potency score (higher = more potent) is 0.185. TAGCATATCTGTGAGCAGCTGT had a sensor-assay potency score (higher = more potent) of 0.652.

As to AAAGATGTCATAGTAGACTTGG, the sensor-assay potency score (higher = more potent) turned out to be 0.264. The sequence TAAGATGTCAGCGTTGATCCAT gave a sensor-assay potency score (higher = more potent) of 0.0658.
